Laboratory results as given in the supplement of paper PMC8728848.
The full list was thinned out, with the strongest signals kept by preference.

Columns and labels:
Assay in all cases: glycan array binding signal (z-score within array); higher = stronger binding
Details in all cases: glycan notation: IUPAC condensed, linker removed
[1] = biological target: Fuc(a1-2)Gal(b1-3)GalNAc(b1-3)Gal(a1-4)Gal(b1-4)Glc
How it was run: (§1)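 From the Consortium for Functional Glycomics database, 3228 arrays were curated, keeping only those whose protein sequence was available. Binding is given as a within-array Z-score averaged across arrays sharing a protein sequence and across linkers. Negative Z-scores can be read as non-binding.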

[2] = biological target: Fuc(a1-2)Gal(b1-3)GlcNAc6S
How it was run: as §1

[3] = biological target: Fuc(a1-2)Gal(b1-3)[Fuc(a1-4)]GlcNAc
How it was run: as §1

[4] = biological target: Fuc(a1-2)Gal(b1-3)[Fuc(a1-4)]GlcNAc(b1-3)[Gal(b1-4)GlcNAc(b1-6)]Gal(b1-4)Glc
How it was run: as §1

[5] = biological target: Fuc(a1-2)Gal(b1-4)GlcNAc(b1-2)Man(a1-3)[Fuc(a1-2)Gal(b1-4)GlcNAc(b1-2)Man(a1-6)]Man(b1-4)GlcNAc(b1-4)GlcNAc
How it was run: as §1

[6] = biological target: Fuc(a1-2)Gal(b1-4)[Fuc(a1-3)]GlcNAc(b1-3)GalNAc
How it was run: as §1

[7] = biological target: Fuc(a1-2)Gal3S(b1-4)GlcNAc
How it was run: as §1

[8] = biological target: Fuc(a1-2)[Gal(a1-3)]Gal(b1-3)GalNAc(b1-3)Gal(a1-4)Gal(b1-4)Glc
How it was run: as §1

[9] = biological target: Fuc(a1-2)[Gal(a1-3)]Gal(b1-4)GlcNAc(b1-2)Man(a1-3)[Fuc(a1-2)[Gal(a1-3)]Gal(b1-4)GlcNAc(b1-2)Man(a1-6)]Man(b1-4)GlcNAc(b1-4)GlcNAc
How it was run: as §1

[10] = biological target: Fuc(a1-2)[GalNAc(a1-3)]Gal(b1-4)GlcNAc(b1-2)Man(a1-3)[Fuc(a1-2)[GalNAc(a1-3)]Gal(b1-4)GlcNAc(b1-2)Man(a1-6)]Man(b1-4)GlcNAc(b1-4)GlcNAc
How it was run: as §1

[11] = biological target: Fuc(a1-3)[Gal(b1-4)]GlcNAc(b1-6)GalNAc
How it was run: as §1

[12] = biological target: Gal(a1-3)Gal(b1-4)GlcNAc(b1-2)Man(a1-3)[Gal(a1-3)Gal(b1-4)GlcNAc(b1-2)Man(a1-6)]Man(b1-4)GlcNAc(b1-4)GlcNAc
How it was run: as §1

[13] = biological target: Gal(a1-3)[Gal(a1-4)]Gal(b1-4)GlcNAc
How it was run: as §1

[14] = biological target: Gal(a1-4)Gal(b1-3)GlcNAc(b1-2)Man(a1-3)[Gal(a1-4)Gal(b1-3)GlcNAc(b1-2)Man(a1-6)]Man(b1-4)GlcNAc(b1-4)GlcNAc
How it was run: as §1

Gal(b1-4)Gal = biological target: Gal(b1-4)Gal
How it was run: as §1

[15] = biological target: Gal(b1-4)GlcNAc(b1-2)[Gal(b1-4)GlcNAc(b1-4)]Man(a1-3)[GlcNAc(b1-4)][Gal(b1-4)GlcNAc(b1-2)Man(a1-6)]Man(b1-4)GlcNAc(b1-4)GlcNAc
How it was run: as §1

[16] = biological target: Gal(b1-4)GlcNAc(b1-3)Gal(b1-3)GalNAc
How it was run: as §1

[17] = biological target: Gal(b1-4)GlcNAc(b1-3)Gal(b1-4)Glc
How it was run: as §1

[18] = biological target: Gal(b1-4)GlcNAc(b1-3)Gal(b1-4)GlcNAc(b1-2)Man(a1-3)[Gal(b1-4)GlcNAc(b1-3)Gal(b1-4)GlcNAc(b1-2)Man(a1-6)]Man(b1-4)GlcNAc(b1-4)[Fuc(a1-6)]GlcNAc
How it was run: as §1

[19] = biological target: Gal(b1-4)GlcNAc(b1-3)Gal(b1-4)GlcNAc(b1-3)Gal(b1-4)GlcNAc(b1-2)Man(a1-3)[Gal(b1-4)GlcNAc(b1-3)Gal(b1-4)GlcNAc(b1-3)Gal(b1-4)GlcNAc(b1-2)Man(a1-6)]Man(b1-4)GlcNAc(b1-4)GlcNAc
How it was run: as §1

[20] = biological target: Gal(b1-4)GlcNAc(b1-3)Gal(b1-4)GlcNAc(b1-3)Gal(b1-4)GlcNAc(b1-3)Gal(b1-4)GlcNAc(b1-3)Gal(b1-4)GlcNAc(b1-2)[Gal(b1-4)GlcNAc(b1-3)Gal(b1-4)GlcNAc(b1-3)Gal(b1-4)GlcNAc(b1-3)Gal(b1-4)GlcNAc(b1-3)Gal(b1-4)GlcNAc(b1-6)]Man(a1-6)[Gal(b1-4)GlcNAc(b1-3)Gal(b1-4)GlcNAc(b1-3)Gal(b1-4)GlcNAc(b1-3)Gal(b1-4)GlcNAc(b1-3)Gal(b1-4)GlcNAc(b1-2)Man(a1-3)]Man(b1-4)GlcNAc(b1-4)[Fuc(a1-6)]GlcNAc
How it was run: as §1

[21] = biological target: Gal(b1-4)GlcNAc(b1-3)GalNAc
How it was run: as §1

[22] = biological target: Gal(b1-4)GlcNAc(b1-6)[Gal(b1-3)]GalNAc
How it was run: as §1

Gal4S6S(b1-4)GlcNAc = biological target: Gal4S6S(b1-4)GlcNAc
How it was run: as §1

GalNAc(a1-3)Gal = biological target: GalNAc(a1-3)Gal
How it was run: as §1

GlcNAc(b1-3)Fuc = biological target: GlcNAc(b1-3)Fuc
How it was run: as §1

[23] = biological target: GlcNAc(b1-3)Gal(b1-4)GlcNAc(b1-3)Gal(b1-4)GlcNAc
How it was run: as §1

[24] = biological target: GlcNAc(b1-3)[GlcNAc(b1-4)][GlcNAc(b1-6)]GlcNAc
How it was run: as §1

[25] = biological target: GlcNAc(b1-4)Gal(b1-4)GlcNAc
How it was run: as §1

GlcNAc(b1-4)GlcNAc = biological target: GlcNAc(b1-4)GlcNAc
How it was run: as §1

[26] = biological target: GlcNAc(b1-4)GlcNAc(b1-4)GlcNAc
How it was run: as §1

Kdn(a2-3)Gal(b1-4)GlcNAc = biological target: Kdn(a2-3)Gal(b1-4)GlcNAc
How it was run: as §1

[27] = biological target: Man(a1-3)[Man(a1-6)]Man(b1-4)GlcNAc(b1-4)GlcNAc
How it was run: as §1

MurNAc(b1-4)GlcNAc = biological target: MurNAc(b1-4)GlcNAc
How it was run: as §1

[28] = biological target: Neu5Ac(a2-3)Gal(b1-3)GalNAc
How it was run: as §1

[29] = biological target: Neu5Ac(a2-3)Gal(b1-3)GlcNAc(b1-2)Man
How it was run: as §1

[30] = biological target: Neu5Ac(a2-3)Gal(b1-3)GlcNAc(b1-2)Man(a1-3)[GlcNAc(b1-4)][Neu5Ac(a2-3)Gal(b1-3)GlcNAc(b1-2)Man(a1-6)]Man(b1-4)GlcNAc(b1-4)GlcNAc
How it was run: as §1

[31] = biological target: Neu5Ac(a2-3)Gal(b1-3)[Fuc(a1-4)]GlcNAc
How it was run: as §1

[32] = biological target: Neu5Ac(a2-3)Gal(b1-3)[Fuc(a1-4)]GlcNAc(b1-3)Gal(b1-4)[Fuc(a1-3)]GlcNAc
How it was run: as §1

[33] = biological target: Neu5Ac(a2-3)Gal(b1-3)[GlcNAc(b1-6)]GalNAc
How it was run: as §1

[34] = biological target: Neu5Ac(a2-3)Gal(b1-4)GlcNAc(b1-2)Man
How it was run: as §1

[35] = biological target: Neu5Ac(a2-3)Gal(b1-4)GlcNAc(b1-3)Gal
How it was run: as §1

[36] = biological target: Neu5Ac(a2-3)Gal(b1-4)GlcNAc(b1-3)Gal(b1-4)GlcNAc
How it was run: as §1

[37] = biological target: Neu5Ac(a2-3)Gal(b1-4)[Fuc(a1-3)]GlcNAc(b1-6)[Gal(b1-3)]GalNAc
How it was run: as §1

[38] = biological target: Neu5Ac(a2-6)Gal(b1-4)GlcNAc(b1-2)Man(a1-3)[Gal(b1-4)GlcNAc(b1-2)Man(a1-6)]Man(b1-4)GlcNAc(b1-4)GlcNAc
How it was run: as §1

[39] = biological target: Neu5Ac(a2-6)Gal(b1-4)GlcNAc(b1-2)Man(a1-3)[GlcNAc(b1-2)Man(a1-6)]Man(b1-4)GlcNAc(b1-4)GlcNAc
How it was run: as §1

[40] = biological target: Neu5Ac(a2-6)Gal(b1-4)GlcNAc(b1-2)Man(a1-3)[Neu5Ac(a2-6)Gal(b1-4)GlcNAc(b1-2)Man(a1-6)]Man(b1-4)GlcNAc(b1-4)GlcNAc
How it was run: as §1

[41] = biological target: Neu5Ac(a2-6)Gal(b1-4)GlcNAc(b1-3)Gal(b1-4)GlcNAc(b1-2)Man(a1-3)[Neu5Ac(a2-6)Gal(b1-4)GlcNAc(b1-3)Gal(b1-4)GlcNAc(b1-2)Man(a1-6)]GalNAc
How it was run: as §1

[42] = biological target: Neu5Ac(b2-6)Gal(b1-4)GlcNAc
How it was run: as §1

[43] = biological target: Neu5Gc(a2-6)Gal(b1-4)GlcNAc
How it was run: as §1

[44] = biological target: Neu5Gc(a2-8)Neu5Gc(a2-3)Gal(b1-4)GlcNAc
How it was run: as §1

B1: LecRKVI.2 (protein)
chain: RTTTNFAFRGFNGNQSKIRIEGAAMIKPDGLLRLTDRKSNVTGTAFYHKPVRLLNRNSTNVTIRSFSTSFVFVIIPSSSSNKGFGFTFTLSPTPYRLNAGSAQYLGVFNKENNGDPRNHVFAVEFDTVQGSRDDNTDRIGNDIGLNYNSRTSDLQEPVVYYNNDDHNKKEDFQLESGNPIQALLEYDGATQMLNVTVYPARLGFKPTKPLISQHVPKLLEIVQEEMYVGFTASTGKGQSSAHYVMGWSFSSGGERPIADVLILSELPPPPPNKAKKEGLNS
B1 was tested, and the “glycan array binding signal (z-score)” value [1] was -0.133, the “glycan array binding signal (z-score)” value [2] was -0.436 and the “glycan array binding signal (z-score)” value [3] was -0.312. The “glycan array binding signal (z-score)” value [4] was -0.205, the “glycan array binding signal (z-score)” value [5] was 3.27 and the “glycan array binding signal (z-score)” value [6] was 4.76. The “glycan array binding signal (z-score)” value [7] was -0.468, the “glycan array binding signal (z-score)” value [8] was -0.403 and the “glycan array binding signal (z-score)” value [9] was 0.276. The “glycan array binding signal (z-score)” value [10] was 4.57, the “glycan array binding signal (z-score)” value [11] was 3.86 and the “glycan array binding signal (z-score)” value [12] was 3.09. For the same binder, the “glycan array binding signal (z-score)” value [13] was -0.211, the “glycan array binding signal (z-score)” value [14] was 5.85 and the “glycan array binding signal (z-score)” value (Gal(b1-4)Gal) was -0.396. The “glycan array binding signal (z-score)” value [15] was -0.319, the “glycan array binding signal (z-score)” value [16] was -0.047 and the “glycan array binding signal (z-score)” value [17] was -0.296. For the same binder, the “glycan array binding signal (z-score)” value [18] was 3.44, the “glycan array binding signal (z-score)” value [19] was 6.91 and the “glycan array binding signal (z-score)” value [20] was 0.566. The “glycan array binding signal (z-score)” value [21] was -0.373, the “glycan array binding signal (z-score)” value [22] was 1.83 and the “glycan array binding signal (z-score)” value (Gal4S6S(b1-4)GlcNAc) was -0.352. For the same binder, the “glycan array binding signal (z-score)” value (GalNAc(a1-3)Gal) was 3.89, the “glycan array binding signal (z-score)” value (GlcNAc(b1-3)Fuc) was -0.233 and the “glycan array binding signal (z-score)” value [23] was -0.415. The “glycan array binding signal (z-score)” value [24] was -0.429, the “glycan array binding signal (z-score)” value [25] was -0.256 and the “glycan array binding signal (z-score)” value (GlcNAc(b1-4)GlcNAc) was -0.232. For the same binder, the “glycan array binding signal (z-score)” value [26] was -0.408, the “glycan array binding signal (z-score)” value (Kdn(a2-3)Gal(b1-4)GlcNAc) was -0.49 and the “glycan array binding signal (z-score)” value [27] was -0.376. For the same binder, the “glycan array binding signal (z-score)” value (MurNAc(b1-4)GlcNAc) was -0.279, the “glycan array binding signal (z-score)” value [28] was -0.423 and the “glycan array binding signal (z-score)” value [29] was -0.335. For the same binder, the “glycan array binding signal (z-score)” value [30] was -0.407, the “glycan array binding signal (z-score)” value [31] was -0.318 and the “glycan array binding signal (z-score)” value [32] was -0.388. The “glycan array binding signal (z-score)” value [33] was -0.402, the “glycan array binding signal (z-score)” value [34] was -0.25 and the “glycan array binding signal (z-score)” value [35] was -0.323. For the same binder, the “glycan array binding signal (z-score)” value [36] was -0.162, the “glycan array binding signal (z-score)” value [37] was 3.09 and the “glycan array binding signal (z-score)” value [38] was 0.37. For the same binder, the “glycan array binding signal (z-score)” value [39] was -0.274, the “glycan array binding signal (z-score)” value [40] was 0.07 and the “glycan array binding signal (z-score)” value [41] was 3.81. For the same binder, the “glycan array binding signal (z-score)” value [42] was -0.393, the “glycan array binding signal (z-score)” value [43] was -0.356 and the “glycan array binding signal (z-score)” value [44] was -0.395.
